# Hits are enriched below; roughly 4.5% of the tested compounds scored in any of these assays.
# FXN GAA850 act = increases GAA850 frataxin promoter reporter activity | AID 540364 | 360,000 compounds, 0.56% hits | activation, % at 6 µM | HEK293 lucGAA850 FXN promoter luciferase reporter, 24 h; percent of 10 µM SAHA response;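 active = activation above the average of all compounds screened plus 3 SD, cutoff fixed separately per campaign, cut at about 7.5% in these data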;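 note: 0% = DMSO wells and 100% = 10 µM SAHA wells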
# DAX1 inh-1 = inhibits human nuclear receptor DAX1; HEK293 Gal4-DAX1 luciferase reporter, luminescence; inhibition, % at 6.75 µM; 340,000 compounds, 0.99% hits;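 active = inhibition above the mean over all tested compounds plus 3 SD, cut at about 4.2% in these data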;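 note: 0% = DAX1-transfected cells with DMSO and 100% = empty-vector control cells with DMSO; inhibition shows as a rise in luminescence from relieved DAX1 repression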
# DAX1 inh-2 = DAX1 (NR0B1) inhibition, primary screen; 370,000 compounds, 1.1% hits; inhibition, % at 6.8 µM; HEK293T StAR-luciferase reporter, SF-1/DAX-1 repression relief;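 active = inhibition above the mean over all tested compounds plus 3 SD, cut at about 3.6% in these data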;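 note: 0% = DAX-1 cells with DMSO and 100% = cells lacking DAX-1 with DMSO; higher inhibition means more luminescence from relief of DAX-1 repression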
# ssDAF12 agonist = S. stercoralis DAF-12 activation, primary screen; HEK293 ssDAF-12/GRIP1 lit1-tk-luc reporter, luminescence; % of 3 µM dafachronic acid response; activation, % at 6.8 µM; 370,000 compounds, 1% hits; AID 652126;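 active = activation above the mean over all tested compounds plus 3 SD, cut at about 0.9% in these data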;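 note: 0% = DMSO-only wells and 100% = 3 µM delta7-dafachronic acid wells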
# hcDAF12 agonist = activates DAF-12 receptor from parasite H. contortus; HEK293 hcDAF-12 lit1-tk-luc reporter, luminescence; 0% DMSO, 100% Δ7-dafachronic acid; activation, % at 6.8 µM; 370,000 compounds, 1.4% hits; AID 652067;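 active = activation above the mean of all tested compounds plus 3 SD, cut at about 5.5% in these data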;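 note: 100% = response to 3 µM Δ7-dafachronic acid high control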
# hgDAF-12 ag = hgDAF-12 agonism, primary luciferase screen | HEK293 GAL4-hgDAF12 UAS-luciferase reporter, agonist luminescence; normalized to butyrate control | activation, % at 6.8 µM | 370,000 compounds, 1.8% hits | AID 687014;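 active = activation above a cutoff set at the mean of all screened compounds plus 3 SD, cut at about 10% in these data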;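 note: 0% = DMSO wells and 100% = sodium butyrate wells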
# LXR ag = counter-screen for hcDAF-12 agonists: agonists of human LXR-beta | 3,400 tested, under 10 active | shares compounds with hcDAF12 agonist | HEK293 Gal4-LXR tk-luc reporter, luminescence, 24 h; normalized: DMSO 0%, positive control 100% | activation, % at 6.8 µM;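 active = mean percent activation of the reporter above a cutoff set as the average over tested compounds plus their standard deviation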
# Target sequence (P55055 whole entry, looked up, the tested form may be a part): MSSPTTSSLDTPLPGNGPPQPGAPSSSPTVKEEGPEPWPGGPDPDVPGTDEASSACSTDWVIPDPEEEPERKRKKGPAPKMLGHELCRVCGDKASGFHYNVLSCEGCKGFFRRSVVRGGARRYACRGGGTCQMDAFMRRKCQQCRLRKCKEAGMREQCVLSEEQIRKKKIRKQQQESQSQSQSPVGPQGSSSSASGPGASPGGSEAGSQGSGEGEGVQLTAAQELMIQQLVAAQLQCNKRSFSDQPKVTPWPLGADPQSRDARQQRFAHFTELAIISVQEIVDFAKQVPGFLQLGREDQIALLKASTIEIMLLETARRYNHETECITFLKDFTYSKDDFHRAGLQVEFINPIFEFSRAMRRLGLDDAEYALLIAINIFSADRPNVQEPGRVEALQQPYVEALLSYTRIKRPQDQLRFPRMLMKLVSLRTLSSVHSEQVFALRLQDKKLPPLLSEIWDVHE
# hcDAF12 ag = hcDAF-12 agonism, confirmation assay; 3,400 compounds, 61% hits; shares compounds with hcDAF12 agonist; activation, % at 6.8 µM; HEK293 hcDAF-12 lit1-tk-luc reporter, luminescence; % of Δ7-dafachronic acid response;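 active = mean activation across triplicate tests above the threshold derived from the earlier primary screen, cut at about 5.5% in these data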;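 note: 0% = DMSO only wells and 100% = 3 µM Δ7-dafachronic acid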
# The depositor's hits bear a star; nt = not tested or not shown.
SMILES,FXN GAA850 act,DAX1 inh-1,DAX1 inh-2,ssDAF12 agonist,hcDAF12 agonist,hgDAF-12 ag,LXR ag,hcDAF12 ag
CCN(CC(=O)N1CCC(C(N)=O)CC1)S(=O)(=O)c1ccc(Cl)cc1,0,0,1,-1,-2,-1,nt,nt
Cc1ccccc1C(=O)NC1CCCCN(Cc2cccc(C(F)(F)F)c2)C1=O (stereo not given),nt,nt,0,-1,-2,3,nt,nt
CN(CCc1ccccn1)S(=O)(=O)c1ccccc1F,1,1,0,0,0,0,nt,nt
CCCCNC(=O)C[C@H]1C[C@@]2(C(=O)OC)C(=C[C@H](C(C)C)O[C@@H]2C2CC2)N(Cc2ccc3c(c2)OCO3)C1=O,nt,nt,0,-2,-3,-2,nt,nt
CCCC(=O)N1CCC(C(=O)NC2CCCc3ccccc32)CC1 (stereo not given),nt,nt,-1,-2,-2,0,nt,nt
O=C(COC(=O)c1cccc(S(=O)(=O)N2CCc3ccccc32)c1)Nc1ncc(Cl)cc1Cl,0,-1,0,-1,6.8*,0,0,3
CC(C)c1onc(C(=O)N2CCOCC2)c1[N+](=O)[O-],0,-1,0,-1,-2,-1,nt,nt
Cc1cc2ccccc2n1CCNC(=O)c1ccc(Br)o1,6,3,3,0,8.0*,2,0,-1
Fc1ccc(CN2CCN(c3ncc(Cc4ccccc4)cn3)CC2)c(Cl)c1,nt,nt,-5,-2,-4,-6,nt,nt
CC(C)(C)OC(=O)C[C@@H]1C/C=C\C[C@@H](CC(=O)N[C@@H](CO)Cc2ccccc2)C(=O)N2CCC[C@@H]2COC1=O,1,2,0,-1,-1,-1,nt,nt
CCOC(=O)[C@]12CCCC=C1N(Cc1ccc(OC)cc1)C(=O)[C@@H]2CC(=O)N1CCCCC1,nt,nt,-1,-1,-1,-2,nt,nt
O=C(O)c1nn(Cc2ncc(-c3cccc(Cl)c3)o2)c(=O)c2ccccc12,-2,2,0,-1,-1,0,nt,nt
Cc1ccccc1NC(=O)C1CCCN1S(=O)(=O)c1cccnc1 (stereo not given),nt,nt,1,-2,1,3,nt,nt
S=C(Nc1ccccc1)c1nc2ccccc2s1,6,2,1,1.1*,9.2*,12*,1,8.9*
Cc1cccc(NCc2nc3ccccc3n2C)c1,2,2,2,1,7.5*,10,0,6.9*
COc1ccc2nc(C)cc(Nc3ccc(N4CCN(C)CC4)cc3)c2c1,-5,-1,0,0.9*,13*,5,1,12*
COc1ccc(O)c(-c2cc(-c3ccc(F)cc3)n[nH]2)c1,4,2,1,1.0*,7.6*,9,1,6.3*
CC(C)c1ccccc1NC(=O)COC(=O)Cc1c[nH]c2ccccc12,1,0,1,1.3*,7.9*,3,0,4
COc1ccc([N+](=O)[O-])cc1C1NN=C(c2ccccc2O)S1 (stereo not given),3,0,0,1,6.9*,6,0,4
O=[N+]([O-])c1ccc(/C=C/c2ccc3cccc(O)c3n2)cc1,3,2,0,-1,2,7,nt,nt
C#CCOCCOCCOCCNc1nc(N2CCN(C(=O)[C@H](CCCCN)n3cc([C@@H](N)CC(C)C)nn3)CC2)nc(N2CCN(C(=O)[C@H](Cc3cc4ccccc4[nH]3)n3cc([C@@H](N)CC(C)C)nn3)CC2)n1,nt,nt,nt,-1,8.1*,4,0,4
CC(=O)Nc1ccc(S(=O)(=O)Nc2nc3ccccc3nc2N2CCc3ccccc3C2)cc1,3,1,3,2.2*,11*,8,0,6.7*
CC(NCc1ccco1)C(=O)N1CCCN(C)CC1 (stereo not given),nt,nt,-1,-1,-2,1,nt,nt
CC1=C(C#N)C(c2ccccc2O)C(C#N)=C(C)N1,1,2,0,1,9.6*,8,0,5.7*
O=C(C1=C(O)C(=O)N(CC2CCCO2)C1c1ccc(Cl)cc1)c1ccco1 (stereo not given),1,0,0,-1,0,2,nt,nt
SMILES,FXN GAA850 act,DAX1 inh-1,DAX1 inh-2,ssDAF12 agonist,hcDAF12 agonist,hgDAF-12 ag,LXR ag,hcDAF12 ag
CC(c1ccccc1)c1nnc(NC(=O)Nc2ccccc2)s1 (stereo not given),3,-1,1,-1,-1,3,nt,nt
Oc1ccccc1-c1csc(-c2ccccc2)n1,3,4.9*,2,5.1*,14*,20*,2,15*
O=C(CCc1ccccc1)N[C@H]1[C@H](OCc2ccccc2)CCC[C@@]12C(=O)N(Cc1ccccc1)c1ccccc12,nt,nt,-1,-1,-1,-3,nt,nt
Nc1ccccc1-c1ccccc1N,3,0,0,-1,0,0,nt,nt
O=C(O)COc1ccccc1/C=N/NC(=O)c1cc2ccccc2cc1O,2,0,2,2.7*,11*,10,0,5
Cn1c(=N)n(CC(=O)c2ccc(Br)cc2)c2ccccc21,2,4.9*,2,4.4*,23*,17*,3,29*
N#C/C(=C/c1ccc([N+](=O)[O-])cc1)C(=O)Nc1ccccc1O,5,3,0,0,11*,6,0,5
Brc1ccc(-c2nc(N/N=C/c3cccnc3)c3ccccc3n2)cc1,-1,1,1,1.6*,11*,13*,2,14*
Cc1ccccc1NC(=O)/C(C#N)=C\c1ccsc1,6,1,0,-1,7.4*,7,0,6.9*
COc1ccc(Nc2nc(N)nc(COc3ccc(OC)cc3)n2)cc1,1,0,0,-1,-1,4,nt,nt
Cc1ccccc1N1CCN(C(=O)CCn2nnc3ccccc32)CC1,nt,nt,3,0,8.5*,13*,1,6.4*
COc1ccc(-n2ncc(N(C)n3cccc3)c(Cl)c2=O)cc1,2,2,3.9*,0,6.8*,12*,1,4
COc1cccc(NC(=O)c2cc3ccccc3cc2OC)c1,6,4,1,0,8.4*,10,1,9.3*
O=C1CCC2(CC1)NC(=O)N(c1ccccc1)N2,1,0,0,1.1*,6.5*,8,0,0
Cc1c(/N=C(\[O-])Nc2ccc(Br)cc2)sn[n+]1C,0,nt,3,1,7.0*,11*,2,7.5*
Cc1ccc2ncnc(Oc3ncccc3NC(=O)C(C)(C)C)c2c1,0,-1,0,-1,1,0,nt,nt
COc1cccc2cc(C(=O)Nc3ccccc3C)/c(=N/O)oc12,6,2,1,1,9.2*,8,0,6.3*
CC(=O)OC1CCC2(C)C(CCC3C4CC=C(C(C)=O)C4(C)OC(=O)CC32)C1 (stereo not given),-15,-4,-3,-2,-4,-18,nt,nt
O=C(NNc1nc2ccccc2s1)Nc1ccccc1,4,1,1,0,7.2*,5,1,4
